{
  "source": "ChEMBL document CHEMBL1157539",
  "about": "“Thousands of chemical starting points for antimalarial lead identification” (Nature, 2010)",
  "data": [
    {"tested_on": "HepG2", "test": "GSK_TCMDC: Percent inhibition of human HepG2 cell line. Test compounds present at 10uM.", "type": "functional", "units": {"Inhibition": "%"}, "values": [
      {"compound": "O=C(/C=C/c1ccc(Cl)c(Cl)c1)NCCCCCN1CCC(c2c[nH]c3ccc(O)cc23)CC1", "Inhibition": 20},
      {"compound": "Cc1cc(N(C)C)nc(Nc2ccc(NC(=O)CCc3ccccc3)cc2)n1", "Inhibition": 20},
      {"compound": "Cl.O=c1cc(NCCCNCc2cc(Br)cs2)[nH]c2ccccc12", "Inhibition": 11},
      {"compound": "Cc1ccc(NC(=O)Nc2ccc(Br)cc2)cc1OCCN(C)C", "Inhibition": 13},
      {"compound": "O=C(CCC1CCCCC1=O)c1ccccc1", "note": "(stereo not given)", "Inhibition": 0},
      {"compound": "COc1ccc(Cl)cc1N1CCN(CCCNC(=O)c2ccc(-c3nc4cc(Cl)c(F)cc4[nH]3)cc2)CC1", "Inhibition": 3},
      {"compound": "Cc1cc(F)ccc1Nc1nc(N(C)c2ccccc2)c2cccc(OCCO)c2n1", "Inhibition": 34},
      {"compound": "COc1cc(CC2c3cc(O)c(Cl)cc3CCN2C)c(OC)cc1C.Cl", "note": "(stereo not given)", "Inhibition": 10},
      {"compound": "CC1(C)CCC(C)(C)c2c1ccc(C1CCN(CCCCNC(=O)c3ccc(-c4ccc(Cl)cc4)cc3)CC1)c2O", "Inhibition": 100},
      {"compound": "CN(C)CCCN1CCN(Cc2ccc(-c3ccc(-c4nc5ccccc5[nH]4)s3)cc2)CC1", "Inhibition": 19},
      {"compound": "Cc1ccc(NC(C)C(=O)Nc2ccccc2)cc1S(=O)(=O)N1CCCCCC1", "note": "(stereo not given)", "Inhibition": 12},
      {"compound": "O=C(/C=C/c1ccc(Cl)c(Cl)c1)NCCCCCN1CCCN(C(=O)Nc2cc(Cl)cc(Cl)c2)CC1", "Inhibition": 53},
      {"compound": "Cc1cc(N2CCCCC2)nc2ccc(NC(=O)c3cc(=O)c4ccccc4o3)cc12", "Inhibition": 15},
      {"compound": "Cc1cccc2nc(-c3cccc(-c4cccc(CNCCN5CCNCC5)c4)c3)[nH]c12.O=C(O)C(F)(F)F", "Inhibition": 11},
      {"compound": "O=C(NCCCCN1CCC(c2ccc(Br)cc2)CC1)c1ccc(NC(=O)c2ccc(Cl)cc2)cc1", "Inhibition": 17},
      {"compound": "Cc1ccc(NCC(=O)Nc2ccc(F)c(Cl)c2)cc1S(=O)(=O)N1CCOCC1", "Inhibition": 2},
      {"compound": "COc1cccc(Nc2nc(C)cc(Nc3cccc(C#N)c3)n2)c1", "Inhibition": 0},
      {"compound": "CCOC(=O)c1ccc(N2CCN(CCCNC(=O)/C(=C/C=C/c3cc4cc(Cl)c(Cl)cc4[nH]3)OC)CC2)cc1", "Inhibition": 39},
      {"compound": "Cc1cccc2nc(-c3ccc(-c4ccc(CNCc5cnn(-c6ccccc6)n5)cc4)s3)[nH]c12.O=C(O)C(F)(F)F", "Inhibition": 16},
      {"compound": "Cc1ccnc(NC(c2ccc(Cl)c([N+](=O)[O-])c2)c2ccc3cccnc3c2O)c1", "note": "(stereo not given)", "Inhibition": 47},
      {"compound": "CC(C(=O)N1CCCC1)N1CCN(C(c2ccccc2)c2ccccc2)CC1", "note": "(stereo not given)", "Inhibition": 0},
      {"compound": "O=C(C=Cc1ccc(Cl)c(Cl)c1)NCCCCCN1CCC(CCNC(=O)/C=C/c2ccccc2)CC1", "Inhibition": 25},
      {"compound": "CCCC(C)Nc1nc(C)cc(NCCC(=O)Nc2ccc(OC)cc2)n1.O=C(O)C(F)(F)F", "note": "(stereo not given)", "Inhibition": 12},
      {"compound": "CCCCCCCOc1ccc(NC(=O)Nc2ccc(Cn3ncc(N4CCCNCC4)c(Cl)c3=O)cc2)cc1.O=C(O)C(F)(F)F", "Inhibition": 60},
      {"compound": "CCc1cn2c3c(cc(C(=O)N[C@@H](Cc4ccccc4)[C@H](O)CNC(C)C)cc13)N(C)S(=O)(=O)C2.O=CO", "Inhibition": 16},
      {"compound": "CCCCCOc1c(CCC)cc(Cc2cnc(N)nc2N)cc1CCC", "Inhibition": 58},
      {"compound": "CNCCNCc1ccc(-c2cccc(-c3nc4cc(F)ccc4[nH]3)c2)cc1.O=C(O)C(F)(F)F", "Inhibition": 10},
      {"compound": "COc1ccc(CNCc2ccc(-c3ccc(-c4nc5cc(F)ccc5[nH]4)cc3)cc2)cc1.O=C(O)C(F)(F)F", "Inhibition": 70},
      {"compound": "CC(CN1CCN(C)CC1)C(=O)Nc1cccc(-c2ccc(-c3nc4cc(C(F)(F)F)ccc4[nH]3)cc2)c1", "note": "(stereo not given)", "Inhibition": 11},
      {"compound": "NC1CCN(Cc2cccc(-c3ccc(-c4nc5ccccc5[nH]4)s3)c2)C1.O=C(O)C(F)(F)F", "note": "(stereo not given)", "Inhibition": 36},
      {"compound": "CC(C)(CNC(=O)C1CCN(CC2CCCCC2)CC1)c1nc(-c2ccc(Cl)c(O)c2)c(-c2ccncc2)[nH]1.Cl", "Inhibition": 0},
      {"compound": "Fc1ccccc1-c1cc(Nc2ccncc2)nc(-c2cccnc2)n1", "Inhibition": 91},
      {"compound": "Cc1ccc(CNC(=O)c2ccc(CN3CCCN(Cc4ccsc4)CC3)cc2)cc1.O=C(O)C(F)(F)F", "Inhibition": 16},
      {"compound": "Cc1ccc(NC(=O)c2ccc3ncccc3c2)cc1OC1CCN(C(C)C)C1.O=C(O)C(F)(F)F", "note": "(stereo not given)", "Inhibition": 12},
      {"compound": "CCNC(=O)Nc1ccc(-c2ccc(-c3nc4cccc(C)c4[nH]3)s2)cc1", "Inhibition": 18},
      {"compound": "CCN(CC)C(=O)C(=O)c1c[nH]c2ccc(Cl)cc12", "Inhibition": 1},
      {"compound": "Cc1cc(C(=O)N[C@H]2CCN(Cc3ccc(OCCCN(C)C)cc3)C2)ccc1Br.O=C(O)C(F)(F)F", "Inhibition": 88},
      {"compound": "CCCCN(CCCC)C(=O)CC(O)c1cc2c(Cl)cc(Cl)cc2c2cc(C(F)(F)F)ccc12", "note": "(stereo not given)", "Inhibition": 0},
      {"compound": "COc1ccc(OC)c2c1CCN(CCN1CCC(C(=O)Nc3ccc(C(=O)Nc4ccc(Cl)cc4)cc3)CC1)C2", "Inhibition": 25},
      {"compound": "O=C(/C=C/c1ccsc1)N1CCC(CCN2CCC(c3c[nH]c4ccccc34)CC2)CC1", "Inhibition": 37}
    ]}
  ]
}
